Common to all, as to assay: NCI-60 one-dose screen, 48 h (100 = growth as untreated, 0 = no growth, -100 = all killed)
One experiment relates to SR leukemia. Conditions: 10 µM unless noted.
A further experiment concerns OVCAR-8 ovarian. Conditions: 10 µM unless noted.
The subject of a further experiment is OVCAR-5 ovarian. The following applies: 10 µM unless noted.
The subject of the next experiment is SK-OV-3 ovarian. Conditions: 10 µM unless noted.
Another experiment relates to IGROV1 ovarian. The following applies: 10 µM unless noted.
For a further experiment, the system named is OVCAR-3 ovarian. Conditions: 10 µM unless noted.
Another experiment concerns HS 578T breast. The following applies: 10 µM.
The next experiment deals with NCI/ADR-RES ovarian. The following applies: 10 µM unless noted.
The next experiment has as its system T-47D breast. Conditions: 10 µM unless noted.
In another experiment the test system is BT-549 breast. Conditions: 10 µM unless noted.
Another experiment has as its system MDA-MB-435 melanoma. The following applies: 10 µM unless noted.
The next experiment deals with MCF7 breast. The following applies: 10 µM unless noted.
The next experiment concerns HCT-116 colon. The following applies: 10 µM unless noted.
The next experiment concerns HCC-2998 colon. Conditions: 10 µM unless noted.
Another experiment deals with KM12 colon. The following applies: 10 µM unless noted.
Another experiment has as its system RPMI-8226 leukemia. The following applies: 10 µM unless noted.
In another experiment the test system is OVCAR-4 ovarian. Conditions: 10 µM unless noted.
The test system of a further experiment is SW-620 colon. The following applies: 10 µM unless noted.

Compounds without any hit were thinned out: in the full panel of roughly 83,000, 20% have a hit.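 A percent growth of 40 corresponds to 60% growth inhibition; 0 means no net growth; -100 means all cells died. Active threshold: below 10.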 A number with no mark means an inactive call. Active and inactive are the calls of the source.

For `CN1CCN(Cc2ccc(NC(=O)c3cncc(C#Cc4ccc(N)nc4)c3)cc2C(F)(F)F)CC1`, the growth in the experiment on SR leukemia is 1.34% (active); with OVCAR-8 ovarian, 20.1%; in the experiment on OVCAR-5 ovarian, 12.5%; with SK-OV-3 ovarian, -11% (active); in the experiment with IGROV1 ovarian it was -18.2% (active); in the experiment on OVCAR-3 ovarian, 27.2%. Further, the growth in the experiment on HS 578T breast was -21.9% (active); in the experiment on NCI/ADR-RES ovarian, 25.6%; with T-47D breast, 8.16% (active); in the experiment on BT-549 breast, 18.7%; with MDA-MB-435 melanoma, 9.96% (active); in the experiment with MCF7 breast, 19.9%. The values for the growth in the experiment with HCT-116 colon, in the experiment on HCC-2998 colon and with KM12 colon were 1.86% (active), 29.8% and 5.75% (active), respectively.
With `CN(C)c1ccc(/C=N/Nc2nnc3n2N=C(c2ccc(Cl)cc2)CS3)cc1`, the growth in the experiment with RPMI-8226 leukemia was 82.5%; in the experiment with OVCAR-8 ovarian, 96.5%; in the experiment on OVCAR-5 ovarian, 108%; with OVCAR-4 ovarian, 98.8%; in the experiment with SK-OV-3 ovarian, 108%; in the experiment with IGROV1 ovarian, 84.4%. Also, the growth was 102% in the experiment with OVCAR-3 ovarian; 92% in the experiment on HS 578T breast; 94% in the experiment with NCI/ADR-RES ovarian; 84.2% in the experiment with T-47D breast; 90.3% in the experiment on BT-549 breast; 97.5% in the experiment on MDA-MB-435 melanoma. Moreover, the growth is 102% in the experiment with SW-620 colon; 77.4% in the experiment on MCF7 breast; 99% with HCT-116 colon; 106% in the experiment with HCC-2998 colon; 101% with KM12 colon.
Take `COC(=O)c1ccc(NC(N)=NCCC(C)(C)c2ccc(C(F)(F)F)cc2)nc1`: the growth in the experiment with SR leukemia is -22.2% (active); with OVCAR-8 ovarian, 50.1%; in the experiment with OVCAR-5 ovarian it was 74.2%; in the experiment on OVCAR-4 ovarian, 31.6%; in the experiment with SK-OV-3 ovarian, 60.2%; in the experiment on IGROV1 ovarian, 54.7%. For the same molecule, the growth is 75.5% in the experiment on HS 578T breast; 36.6% in the experiment with NCI/ADR-RES ovarian; -3.4% (active) in the experiment with T-47D breast; 42.6% with BT-549 breast; 50.1% in the experiment with MDA-MB-435 melanoma; 25% in the experiment on SW-620 colon. Moreover, the growth in the experiment with MCF7 breast is 10%; with HCT-116 colon it was 8.17% (active); in the experiment with HCC-2998 colon, -54% (active).
On to `COc1ccc(-c2nsc3c2NC(=O)CC3c2cccc(F)c2)cc1` (stereo not drawn), for which the growth is 15.4% in the experiment with SR leukemia; 60.4% in the experiment on OVCAR-8 ovarian; 57% with OVCAR-5 ovarian; 92.1% in the experiment with OVCAR-4 ovarian; 58.9% in the experiment on SK-OV-3 ovarian; 57.2% in the experiment with IGROV1 ovarian. Moreover, the growth in the experiment with OVCAR-3 ovarian was 9.37% (active); in the experiment on HS 578T breast, 79.1%; with T-47D breast, 33.7%; in the experiment with BT-549 breast, 50.3%; with MDA-MB-435 melanoma, -34.1% (active); in the experiment with SW-620 colon, 18%. Besides, the growth is 26.4% with MCF7 breast, 22.9% in the experiment with HCT-116 colon and 16.7% with KM12 colon.
On to `CCCCCCCCCCCCCCCCOc1ccc(S(=O)(=O)N(C)C)cc1[N+](=O)[O-]`, for which the growth in the experiment on SR leukemia is 81.6%; in the experiment with OVCAR-8 ovarian, 102%; with OVCAR-5 ovarian, 101%; with OVCAR-4 ovarian, 101%; with SK-OV-3 ovarian it was 79.2%; in the experiment on IGROV1 ovarian, 98.5%. Further, the growth was 117% in the experiment with OVCAR-3 ovarian; 80.4% with HS 578T breast; 115% in the experiment with NCI/ADR-RES ovarian; 97.4% in the experiment on BT-549 breast; 107% in the experiment on MDA-MB-435 melanoma; 113% in the experiment on SW-620 colon. The growth is 95.8% with MCF7 breast, 98.2% in the experiment on HCT-116 colon, 122% in the experiment on HCC-2998 colon and 112% in the experiment on KM12 colon.
With `CCCCn1c(-c2ccc(F)cc2)nc2cc(OC)c(OC)cc2c1=O`, the growth was 34.4% in the experiment on SR leukemia; 109% with OVCAR-8 ovarian; 108% in the experiment on OVCAR-5 ovarian; 112% with OVCAR-4 ovarian; 120% in the experiment on SK-OV-3 ovarian; 79.4% in the experiment with IGROV1 ovarian. Besides, the growth in the experiment with OVCAR-3 ovarian was 106%; in the experiment with HS 578T breast, 101%; in the experiment on NCI/ADR-RES ovarian, 93.9%; in the experiment on MDA-MB-435 melanoma, 101%; in the experiment on SW-620 colon it was 98.3%; in the experiment on MCF7 breast it was 88.2%. Moreover, the growth with HCT-116 colon is 67.3%; in the experiment with HCC-2998 colon, 103%; in the experiment on KM12 colon it was 95.8%.
For `C#CC[C@@H]1C[C@]2(C)[C@H]3CC=C4[C@H]5[C@@H](C)[C@H](C)CC[C@]5(C(=O)NCCCCCCCCN)CC[C@@]4(C)[C@]3(C)CC[C@H]2C(C)(C)[C@H]1OC(C)=O`, the growth is 3.43% (active) with SR leukemia; -33.6% (active) in the experiment on OVCAR-8 ovarian; 108% in the experiment with OVCAR-5 ovarian; -0.477% (active) in the experiment with OVCAR-4 ovarian; 116% with SK-OV-3 ovarian; 50.9% with IGROV1 ovarian. For the same molecule, the growth was -91.5% (active) with OVCAR-3 ovarian; 101% with HS 578T breast; 65.9% with NCI/ADR-RES ovarian; 93.7% in the experiment on BT-549 breast; -62.4% (active) in the experiment on MDA-MB-435 melanoma; -61.9% (active) in the experiment on SW-620 colon. In addition, the growth is -80.4% (active) in the experiment with MCF7 breast, -99.4% (active) in the experiment on HCT-116 colon, 58.4% in the experiment with HCC-2998 colon and 0.426% (active) in the experiment with KM12 colon.
In the case of `O=C(Nc1ccc(Cl)c(C(F)(F)F)c1)c1ccc(Nc2ccc(Cl)nn2)cc1`, the growth is 38.3% in the experiment with RPMI-8226 leukemia; 55.2% in the experiment on OVCAR-8 ovarian; 76.7% with OVCAR-5 ovarian; 42.2% with OVCAR-4 ovarian; 85.3% in the experiment on SK-OV-3 ovarian; 87.6% in the experiment on IGROV1 ovarian. The growth is 66.8% with OVCAR-3 ovarian; 85.7% in the experiment with HS 578T breast; 61.1% with NCI/ADR-RES ovarian; 28.6% in the experiment on T-47D breast; 37.2% in the experiment on BT-549 breast; 80.2% with MDA-MB-435 melanoma. Besides, the growth in the experiment on SW-620 colon was 96.8%; with MCF7 breast, 53%; with HCT-116 colon it was 53.5%; in the experiment with HCC-2998 colon, 67.4%; with KM12 colon, 51.1%.
On to `[Ag].[Ag].[NH-]S(=O)(=O)c1ccc(N=Nc2cc(N=Nc3ccc(S([NH-])(=O)=O)cc3)c3c(NC(=O)C(Cl)Cl)cccc3c2OC(=O)C(Cl)Cl)cc1.[c-]1nccs1.[c-]1nccs1`, for which the growth with RPMI-8226 leukemia was 83.5%; with OVCAR-8 ovarian, 68.3%; in the experiment on OVCAR-5 ovarian it was 120%; in the experiment with OVCAR-4 ovarian, 110%; in the experiment with SK-OV-3 ovarian, 114%; with IGROV1 ovarian, 76.2%. Also, the growth with OVCAR-3 ovarian was 72.7%; in the experiment on HS 578T breast, 76.3%; with NCI/ADR-RES ovarian it was 90.4%; in the experiment on T-47D breast, 7.8% (active); in the experiment with BT-549 breast it was 104%; with MDA-MB-435 melanoma, 87.2%. The growth in the experiment with SW-620 colon is 58.7%; in the experiment on MCF7 breast, 50.8%; with HCT-116 colon, 65.4%; in the experiment on HCC-2998 colon, 99.1%; with KM12 colon it was 80.9%.

The record behind these values is PubChem BioAssay (NCI).
